The nature of assay [1]: NCI Yeast Anticancer Drug Screen. Data for the rad50 strain (AID 155).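 Also: 0% = growth of vehicle-only cultures of the same strain.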 Conditions: S. cerevisiae rad50 strain growth inhibition, active compounds read high. The essentials:
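DNA repair mutant yeast, compound exposure, growth read-out; inhibition is taken relative to vehicle.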

Assay [2] is described as follows: NCI Yeast Anticancer Drug Screen. Data for the mec2-1 strain (AID 157). Conditions: S. cerevisiae mec2-1 strain, active compounds read high. The method, boiled down:
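mec2-1 yeast strain, carrying an alteration in DNA damage repair or cell cycle control, was exposed to compounds; growth inhibition was measured relative to vehicle-treated controls.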

Assay [3] can be described thus: NCI Yeast Anticancer Drug Screen. Data for the sgs1 mgt1 strain (AID 161).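 Also: 0% = growth of cultures given vehicle only.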 The conditions noted are these: S. cerevisiae sgs1 mgt1 strain, active compounds read high. The essentials:
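Percent growth inhibition was derived by comparing compound-exposed mutant yeast with vehicle-exposed cultures. The strain carries alterations in DNA damage repair.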

A short description of assay [4]: NCI Yeast Anticancer Drug Screen. Data for the cln2 rad14 strain (AID 165).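 Also: 0% = growth equal to vehicle treated cultures.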 The conditions noted are these: S. cerevisiae cln2 rad14 strain, active compounds read high. The essentials: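 Yeast carrying cln2 and rad14 alterations (cell cycle control and DNA damage repair) were exposed to compounds. Growth inhibition was measured against vehicle-treated controls.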
A short description of assay [5]: NCI Yeast Anticancer Drug Screen. Data for the bub3 strain (AID 167). The conditions noted are these: S. cerevisiae bub3 mutant strain, active compounds read high. The method, boiled down:
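In this screen, a yeast mutant lacking normal mitotic checkpoint function is challenged with compound. Relative growth versus vehicle gives the inhibition value.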

A short description of assay [6]: NCI Yeast Anticancer Drug Screen. Data for the mlh1 rad18 strain (AID 175). Conditions: S. cerevisiae mlh1 rad18 strain growth inhibition, active compounds read high. The method, boiled down:
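Growth inhibition of the yeast strain was measured after compound exposure and expressed relative to vehicle-treated controls. The strain carries defined defects in DNA damage repair.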

Where [7] appears, read: at 5.0 µM (retest, dose inferred, filed as 0.5).
Where [8] appears, read: at 50.0 µM (retest, dose inferred, filed as 5.0).

The record followed here is PubChem BioAssay (NCI).

This is part of a sample that, as a whole, favours compounds with a hit. Of some 79,000 tested, about 15% had one in any assay. A number with no mark means an inactive call. Active and inactive are the calls of the source. Rule as the data show it: active = growth inhibition above about 70%; inactive = the rest.

With `COC(=O)C(C#N)=C(SC)SC`, the growth inhibition is 7% in assay [1] (setting [7]); 99% (active) in assay [1] (setting [8]); 99.3% (active) in assay [1] (at 50.0 µM); 4% in assay [2] (setting [7]); 99% (active) in assay [2] (setting [8]); 98.2% (active) in assay [2] (at 50.0 µM). The growth inhibition in assay [3] (setting [7]) is 17%; in assay [3] (setting [8]), 99% (active); in assay [3] (at 50.0 µM) it was 99.5% (active); in assay [4] (setting [7]), -3%; in assay [4] (setting [8]) it was 98% (active); in assay [4] (at 50.0 µM), 95.2% (active). Besides, the growth inhibition in assay [5] (setting [7]) was 1%; in assay [5] (setting [8]) it was 99% (active); in assay [5] (at 50.0 µM), 98.9% (active); in assay [6] (setting [7]) it was 41%; in assay [6] (setting [8]) it was 99% (active); in assay [6] (at 50.0 µM) it was 99.1% (active).

Regarding `Cc1ccc(S(=O)(=O)Nc2ccc3c(c2)C(=O)c2ccccc2-3)cc1`, the growth inhibition was 14% in assay [1] (setting [7]); 90% (active) in assay [1] (setting [8]); 91.7% (active) in assay [1] (at 50.0 µM); 6% in assay [2] (setting [7]); 93% (active) in assay [2] (setting [8]); 91.4% (active) in assay [2] (at 50.0 µM). Further, the growth inhibition in assay [3] (setting [7]) is 7%; in assay [3] (setting [8]) it was 95% (active); in assay [3] (at 50.0 µM) it was 91.3% (active); in assay [4] (setting [7]), -5%; in assay [4] (setting [8]), 89% (active); in assay [4] (at 50.0 µM), 58.5%. The growth inhibition in assay [5] (setting [7]) is 6%; in assay [5] (setting [8]), 94% (active); in assay [5] (at 50.0 µM) it was 93.7% (active); in assay [6] (setting [7]), 17%; in assay [6] (setting [8]), 94% (active); in assay [6] (at 50.0 µM) it was 84.9% (active).

Consider `C1C2OC2C2C1C1CC2C2OC12` (stereo not given), for which the growth inhibition in assay [1] (setting [7]) was 1%; in assay [1] (setting [8]) it was -3%; in assay [1] (at 50.0 µM), 7.9%; in assay [2] (setting [7]), 0%; in assay [2] (setting [8]), -4%; in assay [2] (at 50.0 µM), -12.8%. Besides, the growth inhibition in assay [3] (setting [7]) was -3%; in assay [3] (setting [8]), -15%; in assay [3] (at 50.0 µM), -2.55%; in assay [5] (setting [7]), 1%; in assay [5] (setting [8]), 1%; in assay [5] (at 50.0 µM) it was -12.9%. Further, the growth inhibition in assay [6] (setting [7]) was 1%; in assay [6] (setting [8]), -1%; in assay [6] (at 50.0 µM), -0.1%.

Turning to `CCOC(=O)N1CCN(c2cc(C)nc3cc(OC)ccc23)CC1`, the growth inhibition in assay [1] (setting [7]) is 4%; in assay [1] (setting [8]), -4%; in assay [1] (at 50.0 µM) it was 21.1%; in assay [2] (setting [7]), -1%; in assay [2] (setting [8]) it was 1%; in assay [2] (at 50.0 µM), 5.9%. The growth inhibition in assay [3] (setting [7]) is 0%; in assay [3] (setting [8]), -5%; in assay [3] (at 50.0 µM) it was 17.6%; in assay [4] (setting [7]), -1%; in assay [4] (setting [8]) it was -5%; in assay [5] (setting [7]), 3%. The growth inhibition in assay [5] (setting [8]) was 1%; in assay [5] (at 50.0 µM), 59.5%; in assay [6] (setting [7]) it was 0%; in assay [6] (setting [8]), -7%; in assay [6] (at 50.0 µM), 38.9%.

On to `CC(=Nc1ccc(N(C)C)cc1)c1ccccc1`, for which the growth inhibition was -8% in assay [1] (setting [7]); 60% in assay [1] (setting [8]); 69.7% in assay [1] (at 50.0 µM); -11% in assay [2] (setting [7]); 78% (active) in assay [2] (setting [8]); 54.8% in assay [2] (at 50.0 µM). Besides, the growth inhibition in assay [3] (setting [7]) was -5%; in assay [3] (setting [8]), 70% (active); in assay [3] (at 50.0 µM) it was 46%; in assay [5] (setting [7]), -15%; in assay [5] (setting [8]), 88% (active); in assay [5] (at 50.0 µM), 71.7% (active).

As to `CC1CC(c2ccccc2)CC(C)N1c1ccc2ccccc2c1` (stereo not given), the growth inhibition in assay [1] (setting [7]) was 9%; in assay [1] (setting [8]) it was 82% (active); in assay [1] (at 50.0 µM) it was 77.8% (active); in assay [2] (setting [7]), 13%; in assay [2] (setting [8]), 74% (active); in assay [2] (at 50.0 µM), 69.3%. Moreover, the growth inhibition in assay [3] (setting [7]) is 1%; in assay [3] (at 50.0 µM), 77% (active); in assay [4] (setting [7]) it was 5%; in assay [4] (setting [8]), 61%; in assay [4] (at 50.0 µM), 36.4%; in assay [5] (setting [7]), 0%. The growth inhibition is 65% in assay [5] (setting [8]); 93.7% (active) in assay [5] (at 50.0 µM); 2% in assay [6] (setting [7]); 84% (active) in assay [6] (setting [8]); 93.3% (active) in assay [6] (at 50.0 µM).

As to `CC(C(O)c1ccccc1)C(O)(C(F)(F)F)C(F)(F)F` (stereo not given), the growth inhibition in assay [1] (setting [7]) is 8%; in assay [1] (setting [8]), 13%; in assay [1] (at 50.0 µM), 8.95%; in assay [2] (setting [7]), 6%; in assay [2] (setting [8]), -3%; in assay [2] (at 50.0 µM), -7.6%. Also, the growth inhibition is 3% in assay [3] (setting [7]); 10% in assay [3] (setting [8]); -15.9% in assay [3] (at 50.0 µM); -2% in assay [5] (setting [7]); -7% in assay [5] (setting [8]); -19.6% in assay [5] (at 50.0 µM). In addition, the figures for the growth inhibition in assay [6] (setting [7]), in assay [6] (setting [8]) and in assay [6] (at 50.0 µM) were 18%, 6% and 17.4%, respectively.

Take `CCOC(=O)C(CCSC)C(=O)OCC`: the growth inhibition in assay [1] (setting [7]) is -1%; in assay [1] (setting [8]), -2%; in assay [1] (at 50.0 µM) it was 11%; in assay [2] (setting [7]), 2%; in assay [2] (setting [8]) it was 2%; in assay [2] (at 50.0 µM), 12.8%. Besides, the growth inhibition in assay [3] (setting [7]) is 4%; in assay [3] (setting [8]), -2%; in assay [3] (at 50.0 µM), -0.15%; in assay [4] (setting [7]), 1%; in assay [4] (setting [8]), -1%; in assay [4] (at 50.0 µM) it was 76.1% (active). Further, the growth inhibition in assay [5] (setting [7]) was -3%; in assay [5] (setting [8]), 3%; in assay [5] (at 50.0 µM), -2.4%; in assay [6] (setting [7]), -3%; in assay [6] (setting [8]) it was -4%; in assay [6] (at 50.0 µM) it was 2.35%.

Take `Cc1ccc(C(=Nc2ccccc2)N=P(c2ccccc2)(c2ccccc2)c2ccccc2)cc1`: the growth inhibition in assay [1] (setting [7]) was 56%; in assay [1] (setting [8]), 98% (active); in assay [1] (at 50.0 µM) it was 90.6% (active); in assay [2] (setting [7]) it was 45%; in assay [2] (setting [8]), 99% (active); in assay [2] (at 50.0 µM), 91.9% (active). The growth inhibition in assay [4] (setting [7]) was 39%; in assay [4] (setting [8]), 99% (active); in assay [4] (at 50.0 µM), 89.5% (active); in assay [5] (setting [7]), 45%; in assay [5] (setting [8]), 99% (active); in assay [5] (at 50.0 µM) it was 88.2% (active). Moreover, the growth inhibition is 61% in assay [6] (setting [7]), 99% (active) in assay [6] (setting [8]) and 91.5% (active) in assay [6] (at 50.0 µM).

As for `CN(C)CCC(/C=C/c1ccccc1)=N\Nc1ccc(Cl)cc1Cl`, the growth inhibition in assay [1] (setting [7]) is 66%; in assay [1] (setting [8]), 87% (active); in assay [1] (at 50.0 µM), 99.5% (active); in assay [2] (setting [7]), 32%; in assay [2] (setting [8]), 94% (active); in assay [2] (at 50.0 µM) it was 99.5% (active). Further, the growth inhibition in assay [3] (setting [7]) was 47%; in assay [3] (setting [8]), 91% (active); in assay [3] (at 50.0 µM) it was 99.4% (active); in assay [5] (setting [7]), 80% (active); in assay [5] (setting [8]), 90% (active); in assay [5] (at 50.0 µM), 98.8% (active). The growth inhibition in assay [6] (setting [7]) was 78% (active); in assay [6] (setting [8]), 91% (active); in assay [6] (at 50.0 µM) it was 99.5% (active).

On to `CCNCCNc1cc(O)c2c(c1O)C(=O)c1ccccc1C2=O`, for which the growth inhibition was 73% (active) in assay [1] (setting [7]); 98% (active) in assay [1] (setting [8]); 87.2% (active) in assay [1] (at 50.0 µM); 92% (active) in assay [2] (setting [7]); 98% (active) in assay [2] (setting [8]); 84.9% (active) in assay [2] (at 50.0 µM). In addition, the growth inhibition in assay [4] (setting [7]) was 30%; in assay [4] (setting [8]), 83% (active); in assay [4] (at 50.0 µM), 67.8%; in assay [5] (setting [7]) it was 96% (active); in assay [5] (setting [8]), 98% (active); in assay [5] (at 50.0 µM), 78.5% (active). Moreover, the figures for the growth inhibition in assay [6] (setting [7]), in assay [6] (setting [8]) and in assay [6] (at 50.0 µM) were 91% (active), 98% (active) and 91.7% (active), respectively.
